Vaccinia Venus = qHTS for Stage-Specific Inhibitors of Vaccinia Orthopoxvirus: Venus Reporter Primary qHTS | hit rate 0.46% among 330,000 | AID 720580, 2013 | Potency, µM (doses to about 36.5 µM), for the others: top-dose activity change, negative = inhibition, actives largely listed as inhibitors | Vaccinia virus Venus reporter expression, fluorescence; calls by dose curve; tested in A549 cells; further: on the % scale 0 is the no-effect control and ±100 the full control effect; nearly all actives have a fitted effect of over 30% in size
Vaccinia mCherry = qHTS for Stage-Specific Inhibitors of Vaccinia Orthopoxvirus: mCherry Reporter Primary qHTS; Vaccinia virus mCherry reporter infection, fluorescence; AID 720579, 2013; Potency, µM (doses to about 36.5 µM), for the others: at the highest dose activity change, negative = inhibition, actives largely listed as inhibitors; hit rate 0.63% among 310,000; calls by dose curve; tested in A549 cells; further: on the % scale 0 is the no-effect control and ±100 the full control effect; nearly all actives have a fitted effect of over 35% in size
NS1 inh = qHTS Assay for Inhibitors of Influenza NS1 Protein Function | Potency, µM (highest dose often 46.1 µM), inactives show at the highest dose activity, positive = more growth | hit rate 0.4% among 270,000; calls by dose curve; further: actives are rising curves; nearly all actives have a fitted effect of over 50% in size
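OD600 was taken as the measure of yeast growth restored by compound in an NS1-expressing S. cerevisiae strain. Cells had been washed out of glucose medium and diluted 1:100 into galactose -URA medium, pH 6.0.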
HCV inhibitor = qHTS Assay for Inhibitors of Hepatitis C Virus (HCV) | Huh7.5.1 HCVcc-Cre infection, luciferase reporter, 44 h | Potency, µM (doses to about 41.8 µM), without a hit: at the highest dose activity change, negative = inhibition, most hits filed as inhibitors | hit rate 3.4% among 340,000; further: on the % scale 0 is the no-effect control and ±100 the full control effect
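A cell-based infection assay in which seeded cells (1,000 per well) receive test compound after 4 h, are inoculated with HCVcc-Cre at approximately 0.5 moi, and are incubated 44 h before luminescence detection.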
Pf growth 48h = Primary qHTS for delayed death inhibitors of the malarial parasite plastid, 48 hour incubation | Potency, µM (doses to about 28.7 µM), inactives show at the top dose activity change, negative = inhibition, usual class: inhibitors | P. falciparum luciferase growth in erythrocytes, 48 h | hit rate 5.9% among 310,000; further: on the % scale 0 is the no-effect control and ±100 the full control effect
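Cell-based growth assay: transgenic P. falciparum expressing firefly luciferase, cultured in red cells within RPMI 1640 containing 0.5% w/v Albumax, 24 mM bicarbonate and gentamycin. A drop in luciferase activity indicates inhibition.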
Pf growth 96h = Primary qHTS for delayed death inhibitors of the malarial parasite plastid, 96 hour incubation; AID 504834, 2011; Potency, µM (top dose mostly 28.7 µM), inactives show at the highest dose activity change, negative = inhibition, usual class: inhibitors; P. falciparum luciferase reporter growth, 96 h; hit rate 6.9% among 320,000; further: on the % scale 0 is the no-effect control and ±100 the full control effect
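Erythrocytes infected with luciferase-expressing P. falciparum were dispensed at 2% hematocrit and 0.05% parasitemia (final), then incubated with compounds 96 hours at 37 C in 5% CO2. Luminescence after detection reagent addition reported growth.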
Active calls of the source: *; i = inactive; ? = inconclusive; . = no result shown; [ ] = another dose, or the depositor's remark. Most compounds without a hit are left out; they make up all but 11% or so of the library. Unless noted, the call rests on the fitted dose curve; in most records, active means well fitted inhibition curve with a large enough effect; inconclusive means small, poorly fitted or top-dose-only effect, or another doubt; inactive means no such curve, though single readings can be large or run the other way. Potency means the concentration at half of the fitted maximal effect.

SMILES	Vaccinia Venus	Vaccinia mCherry	NS1 inh	HCV inhibitor	Pf growth 48h	Pf growth 96h
COc1ccc(/C=C/C(=O)N2CCN(c3ccccn3)CC2)cc1OC	-3.0%	-5.9%	-15.0%	-9.0%	-6.0%	11.7µM*
Cc1ccccc1NC(=O)CN1C(=O)CSc2ccc(S(=O)(=O)N3CCCCC3)cc21	.	.	2.3%	-2.8%	?	-3.9%
CC(CCCC(C)(C)O)NC(=O)c1cc(COc2ccc3ncccc3c2)on1 (stereo not drawn)	-20.2%	-25.3%	-5.5%	5.62µM*	?	11.6%
CCOC(=O)C1CCCN(C(=O)c2sc3nc(-c4ccc(OC)cc4)cn3c2C)C1 (stereo not drawn)	.	.	-1.8%	-26.6%	13.1µM*	-16.2%
Cc1ccccc1NC(=O)Cc1nc(COC(=O)CCNS(=O)(=O)c2ccccc2)cs1	-16.1%	-30.0%	.	?	10.4µM*	?
COc1ccc(NC(=O)c2ccc(C)cc2Cl)c([N+](=O)[O-])c1	-14.8%	.	6.5%	-9.1%	101.7%	3.7µM*
COC(=O)c1c(NC(=O)c2cccnc2Cl)sc(C(=O)N(C)C)c1C	-9.8%	-14.3%	-5.6%	-28.4%	7.5%	14.2%
O=C(Nc1cccnc1)c1ccc(-c2ccc(Cl)cc2)o1	-2.7%	-14.6%	.	2.4%	19.9%	-11.7%
CN(CCOc1cccc(C(F)(F)F)c1)Cc1ccccc1	-6.1%	-1.8%	-9.8%	4.9%	25.2%	?
COc1ccccc1N(CC(=O)NCCSCc1ccccc1)S(=O)(=O)c1ccc(C)cc1	?	?	0.9%	25.1µM*	?	2.62µM*
C/C(CC(=O)Nc1ccc(F)cc1)=N\NC(=O)c1ccccn1	-10.2%	i	.	?	216.8%	-8.9%
Cc1ccc(S(=O)(=O)N(C)CC(=O)N2CCN(Cc3ccccc3)CC2)cc1	-23.6%	-25.1%	-2.0%	.	-3.0%	-8.4%
N=c1c2ccccc2nc2n1CCCCCCCCCCC2	-9.4%[7.34 µM]	i[7.34 µM]	.	12.6µM*	.	.
Cc1ccc(C(C)C)c2c1C(c1ccc3c(c1)OCO3)CC(=O)O2 (stereo not drawn)	-12.4%	?	.	12.6µM*	.	.
CCCCCC(O)(c1ccc(OCC)cc1)C(CN1CCOCC1)c1ccccc1 (stereo not drawn)	-25.2%	-24.2%	2.4%	-5.1%	2.08µM*	?
COc1cc(-c2nnc(SCCOc3ccccc3)o2)cc(OC)c1OC	5.0%	-11.6%	.	.	.	.
C=CCOc1ccccc1CN1CCC(n2nccc2NC(=O)C2CCOC2)CC1 (stereo not drawn)	-11.9%	-16.4%	2.3%	17.0%	5.2%	?
Cc1ccc(NC(=O)C(C)Sc2nnc(C)n2C)cc1 (stereo not drawn)	.	.	-15.1%	3.7%	18.7%	174.5%
Cc1cc(C(=O)CN2C(=O)NC(C)(c3cccc(Br)c3)C2=O)c(C)n1Cc1ccco1 (stereo not drawn)	-32.9%	.	?	?	1.47µM*	10.3%
Cc1cnc(-c2nc3ccccc3n2C(C(=O)NC(C)(C)C)c2cc3ccccc3o2)cn1 (stereo not drawn)	-4.0%	11.7%	.	.	.	.
COC(=O)Nc1ccc(C)cc1NC(=O)OC	.	.	6.1%	2.6%	12.5%	.
COc1ccc(NC(=O)CSc2nnc(CN3CCOCC3)n2C)cc1Cl	-16.7%	-16.8%	.	17.6%	.	.
Cc1cccc(N2CCN(c3ccc(NC(=O)/C=C(/C(=O)O)c4ccccc4)cc3)CC2)c1	-7.9%	.	2.5%	-5.2%	?	?
Cc1ccc(N2C(=O)CN(Cc3cccs3)C2=S)cc1C	0.7%	?	13.7%	0.9%	-12.8%	6.8%
CCN(CC)c1ccc(-c2nc(-c3ccncc3)no2)cc1[N+](=O)[O-]	-2.4%	1.4%	.	.	.	.
SMILES	Vaccinia Venus	Vaccinia mCherry	NS1 inh	HCV inhibitor	Pf growth 48h	Pf growth 96h
CCOc1cc(CNCc2ccncc2)cc(Br)c1OCc1ccccc1F	?	-0.8%[1.46 µM]	-14.7%	7.94µM*	?	?
COc1ccc(CCNC(=O)c2[nH]c(C)c(C(C)=O)c2C)cc1	-26.0%	.	-2.8%	?	-16.9%	.
CC(=O)N1CCSc2ccc(S(=O)(=O)NCCc3ccc(Cl)cc3)cc21	-2.1%[7.34 µM]	-17.5%[7.34 µM]	5.7%	11.2µM*	-15.5%	?
CCc1cccc(C)c1NC(=O)CN1C(=O)NC(CCc2ccccc2)C1=O (stereo not drawn)	-5.4%	-2.4%	.	1.9%	.	.
Cc1ccc(NC(=O)COC(=O)c2ccc3c(c2)NC(=O)C2CCCN32)cc1 (stereo not drawn)	.	.	5.6%	10µM*	10.4µM*	11.4%
COc1ccc2nc(C)cc(C(=O)O)c2c1	2.5%	.	9.1%	12.6%	?	.
O=C(NCc1ccc2c(c1)OCO2)c1ccc(CS(=O)Cc2ccc(Cl)cc2)o1 (stereo not drawn)	-9.3%	-17.3%	5.5%	11.2µM*	9.8%	?
CCOC(=O)c1cc(/C(C)=N/OC(=O)c2ccc(C(C)(C)C)cc2)on1	.	.	6.3%	11.2%	6.4%	28.0%
CCc1ccc(/C(C)=N/NC(=O)c2ccccn2)cc1	.	.	.	-1.9%	74.6%	?
COc1ccc(Cl)cc1NC(=O)NC1CCCCC1	-4.6%	-11.5%	-7.8%	?	.	0.0%
COc1cc(O)c(C(CCN2CCN(c3ccccc3)CC2)c2cc(OC)c(OC)c(OC)c2)c(OC)c1 (stereo not drawn)	-24.4%	2.5%	-2.0%	-22.0%	1.31µM*	0.928µM*
CCCCNc1nc2sc3c(c2c(=O)n1-c1cccc(Cl)c1)CCN(C)C3	-17.0%	-1.9%	-0.3%	3.98µM*	1.85µM*	0.37µM*
O=C(Nc1ccc(N2CCCC2)c(Cl)c1)c1ccc(Br)o1	-8.3%	-18.1%	4.8%	?	4.65µM*	4.65µM*
O=C(NC1CCCCC1)C(c1ccccc1)N1CCc2ccccc21 (stereo not drawn)	-11.2%	i	13.5%	-27.2%	.	11.7µM*
N#CC/C(N)=N/Nc1nc2ccccc2nc1Cc1ccccc1	8.0%	?	?	-1.7%	4.65µM*	?
COc1ccc(N2CC(NC(=O)c3ccc(S(=O)(=O)N4CCOCC4)cc3)CC2=O)cc1 (stereo not drawn)	-13.0%	-2.4%	.	.	.	.
O=C(CN1CCN(c2ccccc2)CC1)Nc1ccccc1Cl	.	.	-33.6%	0.7%	-15.3%	-2.6%
CCCn1c2ccccc2c2nnc(SCC(=O)Nc3ncccn3)nc21	11.2µM*	.	28.5%	-13.4%	-23.9%	-0.3%
COc1ccc(NC2CCCN(C(=O)CCN3CCCC3=O)C2)cc1OC (stereo not drawn)	-4.4%	i	7.0%	18.6%	23.4%	-5.2%
CCN(CC)CCCNC(=O)c1[nH]c2ccccc2c1Sc1ccc(Cl)cc1	-11.5%	-21.3%	2.0%	?	13.1µM*	13.1µM*
O=C(N1CCOCC1)N(Cc1ccco1)CC1CCCO1 (stereo not drawn)	-29.2%	.	1.5%	13.0%	3.0%	2.8%
O=C(NCCc1csc(-c2ccccc2)n1)c1ccco1	-4.6%	-13.6%	-41.5%	-29.5%	?	21.0%
CC1(C)COCN1S(=O)(=O)c1ccc(C(=O)Nc2nnc(-c3ccc(Cl)s3)o2)cc1	?	?	-3.8%	2µM*	4.15µM*	-17.4%
CC(C)CN1CC(=O)N2C(c3ccccc3)c3[nH]c4ccccc4c3C[C@H]2C1=O (stereo partly drawn)	.	.	12.5%	-14.9%	11.7µM*	?
CCOc1ccc(S(=O)(=O)Nc2cnc3ccccc3c2)cc1	-4.7%	?	-7.8%	1.78µM*	5.9%	-23.5%

Bioassay records deposited in PubChem by National Center for Advancing Translational Sciences (NCATS).
